Results published in PubChem BioAssay (EPA / NIEHS).
Results filed as inconclusive are left out. Calls of active or inactive are those of the source. Rule for the calls: active = hit-call score of the fitted dose curve at least 0.9, where 1 is the maximum; inconclusive = response in the unintended direction; inactive = score below 0.9.

Assay: ACEA_ER_AUC_viability: ACEA Biosciences xCELLigence Real-Time Cell Analysis on Estrogen Receptor Agonism for Viability (AID 2283782);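 note: hit means loss of impedance signal meaning reduced cell growth or viability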
Method in brief: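 Read-out: real-time electrical impedance (RT-CES) area under curve, loss of signal taken as reduced viability, normalized to DMSO baseline. T-47D cells, charcoal-stripped serum medium, compounds up to 100 uM final, continuous exposure, 80 h.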
With CCCN(CC)CC1COC2(CCC(C(C)(C)C)CC2)O1 (stereo unspecified) the AC50 was 81 µM (active).
For Nc1cnn(-c2ccccc2)c(=O)c1Cl, the outcome was “inactive”.
In the case of Cc1c(COC(=O)[C@@H]2[C@H](/C=C(\Cl)C(F)(F)F)C2(C)C)cccc1-c1ccccc1, the outcome is reported as “inactive”.
For COP(=S)(OC)Oc1ccc([N+](=O)[O-])c(C)c1, the outcome was “inactive”.
In the case of Cc1ccc(N=CN(C)C=Nc2ccc(C)cc2C)c(C)c1, the AC50 is reported as 50 µM (active).
For CC(C)=CC1C(C(=O)OCc2coc(Cc3ccccc3)c2)C1(C)C (stereo unspecified), the AC50 was 84 µM (active).
